Here are results for 40 compounds from PubChem BioAssay (NCI).

This is part of a sample that, as a whole, favours compounds with a hit. Of some 83,000 tested, about 20% had one in any assay.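 Testing used 96-well plates and a 48-hour single-concentration exposure. Example: -40 means 40% of the starting cells died.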 Calls of active or inactive are those of the source. Rule for the calls: active = growth percent below 10; inactive = the rest.

This assay has as its system HL-60(TB) leukemia. As to the kind of experiment: NCI-60 one-dose screen, 48 h (100 = growth as untreated, 0 = no growth, -100 = all killed). Conditions: 10 µM unless noted.
For `Cc1cccc2nc3c(n12)C(=O)C(=O)c1ccccc1-3`, the growth is 77.4% (inactive).

For `CN1CCN(c2nc(NCCNc3ccnc4cc(Cl)ccc34)c3ccccc3n2)CC1`, the growth was -63.3% (active).

Turning to `Oc1ccc(C(c2ccc(O)cc2)c2ccc(Br)cn2)cc1`, the growth was 106% (inactive).

As to `CNc1ccc(Nc2cccc(C)c2)c2c1C(=O)c1ccccc1C2=O`, the growth was 80.6% (inactive).

Regarding `COc1cc(NC(C)CCCN2C(=O)c3ccccc3C2=O)c2nc(C)ccc2c1OC` (stereo not given), the growth is 69.6% (inactive).

`Clc1ccc2nn3c4ccccc4c(OCCN4CCOCC4)nc3c2c1`: the growth is 81.9% (inactive).

`CC(=O)c1cc(Nc2cc(C)nc(N)n2)cc(C(C)=O)c1`: the growth was 96.1% (inactive).

Take `COc1cccc(-c2nc3sccn3c2/C=C/C(=O)c2ccc(C(F)(F)F)cc2)c1`: the growth was 46.2% (inactive).

For the compound `Cc1ccc(S(=O)(=O)NNC(=O)/C(=C\c2ccc(Cl)cc2)c2nc3ccccc3s2)cc1`, the growth is 89.7% (inactive).

For the compound `c1ccc2[nH]c(-c3ccc(OCCCCCOc4ccc(-c5nc6ccccc6[nH]5)cc4)cc3)nc2c1`, the growth is -45.7% (active).

As to `Oc1c(C(Nc2ccccc2)c2ccccc2)ccc2cccnc12` (stereo not given), the growth is 15.7% (inactive).

For `C=C1C(=O)O[C@H]2[C@H]1CC/C(COC(=O)NCCOCCOCC(=O)Nc1ccc(OC)c(C(N)=O)c1O)=C\CC[C@@]1(C)O[C@@H]21`, the growth was -6.3% (active).

With `NNc1ncccn1`, the growth is 103% (inactive).

Turning to `CC(O)Cc1c[nH]c(=O)[nH]c1=O` (stereo not given), the growth was 103% (inactive).

On to `CNCCCn1c2c(c3ccc(Cl)cc3c1=O)C(=O)c1cc(OC)cnc1-2`, for which the growth was -26.3% (active).

In the case of `CCOC(=O)C1C(=O)C=C(c2ccccc2)CC1c1sc(N(C)Cc2ccccc2)nc1Cl` (stereo not given), the growth is 78.4% (inactive).

Consider `COc1cc2c(c(OC)c1)C1c3cc(OC)ccc3NC(=O)N1CC2` (stereo not given), for which the growth was 66.3% (inactive).

On to `Nc1nc(Nc2cccnc2)sc1C(=O)c1ccccc1F`, for which the growth is -35.6% (active).

On to `O=C1OC[C@H]2[C@H](c3ccc(O)c(O)c3)c3cc(O)c(O)cc3C[C@H]12`, for which the growth was 217% (inactive).

Turning to `O[C@@H](c1cc(C(F)(F)F)nc2c(C(F)(F)F)cccc12)[C@H]1CCCCN1`, the growth was 59.4% (inactive).

For `COc1cc(C2CC(c3ccc(Nc4nc(NCCO)nc(NCCO)n4)cc3)=NN2c2cc(Cl)cc(Cl)c2)cc(OC)c1OC` (stereo not given), the growth was -5.04% (active).

As to `COc1ccc(-c2cc(-c3nnc(SC/C(=N\O)c4ccccc4)n3-c3ccccc3)c3ccccc3n2)cc1`, the growth is 94.3% (inactive).

On to `CC/C=C\C[C@H](O)C/C=C1/C(=O)C=C[C@@H]1C/C=C\CCCC(=O)OC(C)C`, for which the growth was -38.3% (active).

As to `N#Cc1c(NC(=O)c2ccco2)[n+]([O-])c2cc(Cl)c(Cl)cc2[n+]1[O-]`, the growth was 91.8% (inactive).

With `CCN1CC(CCN2CCOCC2)C(C(c2ccccc2)c2ccccc2)C1=O` (stereo not given), the growth is 113% (inactive).

In the case of `CC(C)=CCc1cc(O)cc2c1OC(C=C(C)C)C1=C2C(=O)C2=C(NCCS2(=O)=O)C1=O` (stereo not given), the growth is -35.7% (active).

Consider `COc1ccc(C(C)=O)c(OC)c1`, for which the growth was 115% (inactive).

Turning to `NC(CCl)=NCCC[C@H](N)C(=O)O`, the growth was 104% (inactive).

Take `O=C1Nc2ccccc2/C1=C/c1cccn1C(=O)c1ccc(Cl)s1`: the growth was 57.3% (inactive).

For the compound `CCN(CC)C(=O)C[N+](C)(C)CCOC(c1ccccc1)c1ccccc1`, the growth was 97.5% (inactive).

Take `Cn1cc(-c2nc(-c3c[nH]c4ncc(F)cc34)cs2)c2cccnc21`: the growth is 103% (inactive).

With `NC(N)=N/N=C(/c1ccccc1)c1ccc(F)cc1`, the growth is -70.6% (active).

Consider `[Ag].[Ag].[NH-]S(=O)(=O)c1ccc(N=Nc2cc(N=Nc3ccc(S([NH-])(=O)=O)cc3)c3c(NC(=O)C(Cl)Cl)cccc3c2OC(=O)C(Cl)Cl)cc1.[c-]1nccs1.[c-]1nccs1`, for which the growth was 44.2% (inactive).

For `COc1ccc(C2CC(=O)Oc3c(OC)c4c(c(OC)c32)OCO4)cc1` (stereo not given), the growth was 95.6% (inactive).

Take `O=C(/C(=C(\C(=O)c1ccccc1)c1ccccc1)c1ccccc1)c1ccccc1`: the growth is -1.48% (active).

Turning to `COc1ccc(C2CC(c3cccc(Nc4ccnc5cc(Cl)ccc45)c3)=NN2C=O)cc1` (stereo not given), the growth was -38.2% (active).

Consider `Oc1ccc(Br)cc1/C=N/NC(=S)NC12CC3CC(CC(C3)C1)C2`, for which the growth was -25.8% (active).

For `O=C1C(=O)c2c(nc3ccc(Br)cn23)-c2ccccc21`, the growth is -58.2% (active).

Turning to `O=C1C=CC(=O)N1c1ccccc1`, the growth is 44.5% (inactive).

`CCCCCN1C=C/C(=C\C(=O)n2ccc3ccccc32)c2ccccc21`: the growth was 103% (inactive).
